# Reference: the supplement of paper PMC11026393
# Test system: H1299
# Assay: difference in mean normalized H2B-mRuby nuclear fluorescence intensity relative to DMSO control (normalized intensity difference (DMSO = 0)); higher = stronger increase in transgene reporter fluorescence
# Conditions: 24 h
# Description: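 Cancer cell lines stably expressing H2B-mRuby2 from a lentiviral PGK promoter were treated with each drug for 24 h and imaged on a Leica DMI8 (ex 541-551 / em 565-605 nm). Nuclei were segmented in CellProfiler. The value is the difference in mean per-nucleus normalized H2B-mRuby intensity versus DMSO-treated cells (about 3 repeats x 4 fields). Doxorubicin is itself fluorescent. Dasatinib is in nM.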
smiles,measurement,setting,value
O=C(NOC[C@H](O)CO)c1ccc(F)c(F)c1Nc1ccc(I)cc1F (concentration unit: uM),difference,concentration: 0.05,-0.0791
same,difference,concentration: 0.1,-0.114
same,difference,concentration: 0.25,-0.172
same,difference,concentration: 1,-0.174
same,difference,concentration: 5,-0.199
CC(=O)c1c(C)c2cnc(Nc3ccc(N4CCNCC4)cn3)nc2n(C2CCCC2)c1=O (concentration unit: uM),difference,concentration: 0.1,-0.156
same,difference,concentration: 0.5,-0.266
same,difference,concentration: 1,-0.19
same,difference,concentration: 5,-0.0957
same,difference,concentration: 10,-0.0594
O=C(/C=C/c1cccc(S(=O)(=O)Nc2ccccc2)c1)NO (concentration unit: uM),difference,concentration: 0.25,0.186
same,difference,concentration: 0.5,0.231
same,difference,concentration: 1,0.491
same,difference,concentration: 2.5,0.854
same,difference,concentration: 5,1.19
C[C@@H](Oc1cc(-c2cnn(C3CCNCC3)c2)cnc1N)c1c(Cl)ccc(F)c1Cl (concentration unit: uM),difference,concentration: 0.25,0.0337
same,difference,concentration: 1,-0.111
same,difference,concentration: 2.5,-0.0387
same,difference,concentration: 5,0.194
same,difference,concentration: 10,0.228
COc1cc([C@@H]2c3cc4c(cc3[C@@H](O[C@@H]3O[C@@H]5CO[C@@H](C)O[C@H]5[C@H](O)[C@H]3O)[C@H]3COC(=O)[C@H]23)OCO4)cc(OC)c1O (concentration unit: uM),difference,concentration: 0.5,0.147
same,difference,concentration: 1,0.0921
same,difference,concentration: 2.5,0.108
same,difference,concentration: 5,0.206
same,difference,concentration: 10,0.153
same,difference,concentration: 20,0.189
Cn1ncnc1[C@H]1c2n[nH]c(=O)c3cc(F)cc(c23)N[C@@H]1c1ccc(F)cc1 (concentration unit: uM),difference,concentration: 1,0.0403
same,difference,concentration: 2.5,-0.0275
same,difference,concentration: 5,0.00616
same,difference,concentration: 10,0.00511
same,difference,concentration: 25,0.0863
O=C(c1cc(Cc2n[nH]c(=O)c3ccccc23)ccc1F)N1CCN(C(=O)C2CC2)CC1 (concentration unit: uM),difference,concentration: 1,-0.0151
same,difference,concentration: 2.5,-0.0147
same,difference,concentration: 5,0.0174
same,difference,concentration: 10,0.0357
same,difference,concentration: 25,0.0633
Cc1nc(Nc2ncc(C(=O)Nc3c(C)cccc3Cl)s2)cc(N2CCN(CCO)CC2)n1 (concentration unit: nM),difference,concentration: 25,-0.00395
same,difference,concentration: 100,0.0114
same,difference,concentration: 250,0.0693
same,difference,concentration: 1000,0.167
same,difference,concentration: 2500,0.163
